A selection: hits, their analogues and other compounds. The true share with any hit is near 7.7%.
RE007 growth inh = less growth of the S. pombe RE007 Vpr strain | S. pombe RE007 Vpr strain, BacTiter-Glo ATP luminescence, 24 h | Potency, µM (highest dose often 92.2 µM), for inactives: at the top dose activity change, negative = less growth, hits mostly inhibitors | 0.21% of 360,000 active; active means well fitted falling curve with a large enough effect; inconclusive means small, poorly fitted or top-dose-only effect; inactive means no such curve, though single readings can be large or run the other way; further: potency means the concentration at half of the fitted maximal effect; nearly all actives have a fitted effect of over 50% in size
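Fission yeast strain RE007, carrying one chromosomally integrated HIV-1 vpr copy, was seeded at OD 0.01 in PMG+AL medium with 23 nL pinned compound. After 24 h at 30 °C and 99% humidity, viability was read by BacTiter-Glo luminescence.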
Tb PYK inh = inhibitors of Trypanosoma brucei pyruvate kinase; Q57TT1; TbPYK enzyme, Kinase-Glo Plus ATP luminescence, 45 min; Potency, µM (series often up to 76.8 µM), without a hit: top-dose activity, negative = inhibition, actives largely listed as inhibitors; 0.12% of 410,000 active; further: potency means the concentration at half of the fitted maximal effect; nearly all actives have a fitted effect of over 50% in size
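Luminescent Kinase-Glo Plus end-point after 45 min room-temperature reaction of T. brucei pyruvate kinase started with 130 uM ADP (final). Buffer TEA 50 mM pH 7.2 with KCl, MgCl2, BSA, Tween-20; titration-based qHTS with fitted concentration-effect curves.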
HCMV inh = inhibitors of human cytomegalovirus; HFF cells, HCMV-luciferase reporter, 72 h; active compounds read low; activity change, negative = inhibition, % at 57.5 µM; 4.5% of 410,000 active; in the data active means activity change below about -60%; inconclusive means no clear call, values can overlap the other calls; inactive means above about -39%
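Two compound doses tested in HFFs infected with HCMV-luciferase, MOI 1 PFU/cell, 72 h at 37C. Lysate luminescence read with OneGlo; data normalized against buffer-only and 10uM Salinomycin inhibitor controls.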
Giardia FBPA inh = blocks Giardia fructose-bisphosphate aldolase activity; A8B2U2; purified Giardia FBPA; Potency, µM (series often up to 59.6 µM), without a hit: at the top dose activity, negative = inhibition, usual class: inhibitors; 0.71% of 290,000 active; AID 2451; further: potency means the concentration at half of the fitted maximal effect; nearly all actives have a fitted effect of over 55% in size
Target sequence (A8B2U2 whole entry, looked up): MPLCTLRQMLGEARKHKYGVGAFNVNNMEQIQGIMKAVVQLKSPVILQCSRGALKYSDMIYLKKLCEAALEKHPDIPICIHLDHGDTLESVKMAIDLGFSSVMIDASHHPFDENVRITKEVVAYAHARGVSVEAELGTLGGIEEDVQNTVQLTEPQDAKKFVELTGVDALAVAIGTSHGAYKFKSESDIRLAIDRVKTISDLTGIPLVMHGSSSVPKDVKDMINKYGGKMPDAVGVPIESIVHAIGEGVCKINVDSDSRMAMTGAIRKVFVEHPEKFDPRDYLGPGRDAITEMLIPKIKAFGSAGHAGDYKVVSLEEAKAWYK
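Giardia FBPA (40 nM reagent) was preincubated 10 min at RT with compound (up to 57.5 uM final), then substrate plus GAPDH/TPI/NAD/arsenate coupling system with diaphorase/resazurin was added; resorufin fluorescence (525/598 nm) was read after 20 min.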
FMDV antiviral = foot and mouth disease virus antiviral activity | FMDV antiviral cell-based qHTS | Potency, µM (titrated, usually from 57.9 µM), for inactives: at the top dose activity change, negative = inhibition, usual class: inhibitors | 1.2% of 410,000 active | AID 1159524; calls by dose curve; tested in HEK293T cells; further: read-out not given here; potency means the concentration at half of the fitted maximal effect; nearly all actives have a fitted effect of over 45% in size
Sm TGR block = inhibitors of Schistosoma mansoni thioredoxin glutathione reductase; Q962Y6; purified TGR, DTNB reduction, TNB absorbance 405 nm; Potency, µM (series often up to 114 µM), inactives show at the top dose activity change, negative = inhibition, actives largely listed as inhibitors; 3% of 360,000 active; further: potency means the concentration at half of the fitted maximal effect; nearly all actives have a fitted effect of over 60% in size
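First, TGR (20 nM dispensed) and NADPH were mixed with compound. Second, a 15 min room-temperature incubation followed. Third, further NADPH and then DTNB were added to start the reaction. Finally, TNB absorbance was monitored kinetically.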
An asterisk follows results filed as active; ? = inconclusive; . = no result shown; + = active, no number; ! = not confirmed by another sample; [ ] = remark or other dose. Unless noted, the call rests on the fitted dose curve; in most records, active means well fitted curve in the direction sought with a large enough effect; inconclusive means small, poorly fitted or top-dose-only effect, or another doubt; inactive means no such curve, though single readings can be large; an effect the other way counts as inactive or inconclusive. On the % scale 0 is the no-effect control and ±100 the full control effect.

SMILES | RE007 growth inh | Tb PYK inh | HCMV inh | Giardia FBPA inh | FMDV antiviral | Sm TGR block
Cc1cccn2c(=O)c3cc(C(=O)NC4CCCCC4)c(=N)n(Cc4ccccc4)c3nc12 | 11% | 3% | -61* | . | -21% | 2.8µM*
Cc1ccc(OC(=O)c2ccc(C)c(C)c2)cn1 | -24% | 3% | -28 | 3% | 75% | 2%
COc1ccc(Cl)cc1NC(=O)c1ncn(-c2ccccc2)n1 | . | 2% | 51 | . | 17% | 2%
COc1cc(-c2c(C#N)c(N)nc(SCc3ccncc3)c2C#N)cc(OC)c1OC | -5% | 0% | -7 | 0% | ? | -1%
COC(=O)C(N)(c1ccccc1)C(Nc1cccc(OC)c1)c1ccccc1 (configuration not stated) | . | . | 17 | . | . | .
CC(C)(C)n1cccc1/C=C1\C(=O)NC(=O)N(c2ccccc2)C1=O | -6% | 2% | 8 | 0% | 10% | ?
COc1cc(-c2nc3cnccn3c2Nc2ccc(C(C)C)cc2)ccc1O | -5% | -7% | -92*! | -1% | 40µM* | -9%
O=c1c2ccccc2sn1-c1cc(S(=O)(=O)N2CCOCC2)ccc1N1CCOCC1 | 1% | 4.5µM* | ? | ? | . | 25µM*
O=C(O)c1ccc(-n2c(=O)c3ccccc3c3ccccc3c2=O)cc1 | 10% | -8% | -26 | 7% | 35µM* | ?
O=C1c2ccccc2-c2cccnc21 | -7% | 1% | -104* | -9% | 6% | 5%
O=C(C1CCCN(S(=O)(=O)c2ccc(Br)s2)C1)N1CCN(c2ccccc2)CC1 (configuration not stated) | 1% | -6% | -13 | -4% | ? | 3%
c1coc(-c2nc(-c3ccco3)c(-c3ccco3)nc2-c2ccco2)c1 | -7% | -12% | -7 | ? | 0% | 0.71µM*
Oc1ccc2ccccc2c1CNc1ccc(Br)cc1 | -14% | -16% | -16 | -9% | -9% | 0.63µM*
O.O=C([O-])CC([S-])C(=O)[O-].[Au+].[Na+].[Na+] (configuration not stated) | . | -8% | . | . | . | .
O=C1c2ccccc2C(Cc2ccnc(F)c2)(Cc2ccnc(F)c2)c2ccccc21 | . | . | . | 4% | -22% | .
CN(Cc1cccc(-c2ccncc2)c1)C(=O)Oc1ccccc1Cc1ccccc1 | -24% | 2% | . | . | 22µM* | .
COc1cccc(C(=O)NC(=S)Nc2ccc(N3CCCC3)cc2)c1 | -13% | -14% | 17 | 2% | ? | ?
C/C(=N\NC(=O)Cc1ccc(Cl)cc1)c1ccccc1O | 10% | -14% | -67* | -9% | 15% | 0%
O=C(CCS(=O)(=O)Cc1ccccc1)Nc1nc2c(s1)CCCC2 | -18% | -7% | -61* | 0% | . | -24%
CCCn1c(C)nc2c(NCCCN3CCCCC3C)nc(C)nc21 (configuration not stated) | . | . | . | 0% | . | .
CC1CN(C(=O)/C=C/c2ccc([N+](=O)[O-])s2)CC(C)O1 (configuration not stated) | -28% | -2% | -68* | 1% | 13% | 20µM*
O=C(Nc1ccc(Cl)cc1)c1cc(S(=O)(=O)NC2CCCCCC2)ccc1F | . | 2% | -67* | . | 1% | 16%
CN(C)CC1CCC/C(=C\c2ccc(OC(=O)c3ccc(Cl)cc3)cc2)C1=O (configuration not stated) | 0% | -5% | -97* | . | ? | .
CC(=O)Nc1ccc(S(=O)(=O)Nc2cccc(NC(=O)c3ccco3)c2)cc1 | -11% | 4% | -71* | 1% | 12% | 0%
COc1ccc(C(=O)Nc2ccc(OCc3cc(=O)n4ccccc4n3)cc2)cc1 | . | 2% | 11 | . | -4% | 7%
SMILES | RE007 growth inh | Tb PYK inh | HCMV inh | Giardia FBPA inh | FMDV antiviral | Sm TGR block
O=c1c2ccccc2cnn1-c1ccc2ccccc2c1 | -28% | -2% | 45 | 0% | ? | -5%
CCn1cc(C(=O)NCc2ccc(Cl)cc2)c(=O)c2cc(S(=O)(=O)N(C)C)ccc21 | 1% | 6% | -71* | -6% | 1% | -19%
Cc1c(N=Cc2ccc(Cl)o2)c(=O)n(-c2ccccc2)n1C | 2% | -6% | 48 | -13% | 20% | 22µM*
c1c2c(cc3sc(N4CCCCC4)nc13)OCO2 | 45µM* | ? | 5 | -10% | -39% | -9%
Cc1ccsc1C1C(C#N)=C(N)Oc2n[nH]c(C)c21 (configuration not stated) | -4% | -2% | -11 | -13% | 32µM* | 2%
COc1ccc2cc(C(=O)/C=C/c3cc(OC)c(O)c(OC)c3)ccc2c1 | -22% | 0% | -33 | . | 21% | -35%
CC(=O)Nc1ccc(NC(=O)COC(=O)c2c3c(nc4ccccc24)CCN(Cc2ccccc2)C3)cc1 | 1% | -7% | 26 | -5% | ? | -7%
COc1ccc(-c2noc(-c3cccc(OC)c3OC)n2)cc1 | . | -5% | 40 | . | 21% | -2%
Cc1ccccc1C(=O)/C(C#N)=N/Nc1c(C)n(C)n(-c2ccccc2)c1=O | . | -6% | -88* | ? | -32% | -10%
Cc1nnc(SCC2=C(C(=O)O)N3C(=O)C(NC(=O)Cc4ccccc4)C3SC2)s1 (configuration not stated) | -3% | -11% | 0 | . | 6% | 13µM*
COc1cccc(-n2cnc3sc(-c4ccccc4)cc3c2=O)c1 | 19% | -6% | 11 | . | 69% | .
Cc1ccc(C(C)(C)C)c(OCCCn2ccnc2)c1 | 3% | 4% | 3 | ? | ? | -16%
C[C@H](N)C(=O)N[C@@H](Cc1ccc(F)cc1)C(=O)N[C@@H](CCCN=C(N)N)C(=O)N[C@@H](CC1CCCCC1)C(=O)N[C@@H](CCCCN=C(N)N)C(=O)N[C@@H](Cc1ccc(O)cc1)C(N)=O | . | . | . | 3% | . | .
Cc1cccc(NC(=O)CN(C)S(=O)(=O)c2ccc3c(c2)CCC(=O)N3)c1C | . | 2% | 2 | . | -13% | -1%
CCC[C@H]1[C@@H](NS(=O)(=O)c2ccc(OC)cc2)CC[C@@]23CCCN2C(=O)CCC[C@@H]13 | . | . | -25 | . | . | .
CC1CCCCN1C(=O)COC(=O)/C=C/c1ccc2ccccc2n1 (configuration not stated) | -8% | 1% | -84* | -2% | 51% | 4%
O=C(Nc1ccc2c(c1)nc1n2CCOC1)c1ccco1 | -5% | -15% | 122 | 0% | 13% | -27%

Assay outcomes: PubChem BioAssay, National Center for Advancing Translational Sciences (NCATS)
